This passage reports outcome and Potency results from PubChem BioAssay (Tox21).

The nature of test [1]: qHTS assay to test for compound auto fluorescence at 535 nm (green) in HEK293 cells (AID 720680). (In qHTS, concentration-response curves come from the screen itself.)
Test [2] is described as follows: qHTS assay to test for compound auto fluorescence at 460 nm (blue) in HEK293 cell free culture (AID 720681). Put shortly:
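Test compounds were pinned into cell-free culture medium (DMEM with 10% FBS) and fluorescence was read directly at Ex/Em 405/460 nm. Signals were expressed as fluorescence equivalents of triamterene, with DMSO vehicle as control.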

Test [3] in a line: qHTS assay to test for compound auto fluorescence at 535 nm (green) in HEK293 cell free culture (AID 720682). The procedure, abridged: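 Green-label autofluorescence (485 nm excitation, 535 nm emission) measured on compound added to cell-free culture medium (DMEM, 10% FBS). Output is expressed relative to fluorescein.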
Test [4] can be described thus: qHTS assay to test for compound auto fluorescence at 590 nm (red) in HEK293 cell free culture (AID 720683). The procedure, abridged: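 Tox21 10K library compounds were pinned into cell-free DMEM with 10% FBS and fluorescence was read at excitation 540 nm. Activity is expressed as Rose Bengal sodium equivalency.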
Test [5] is described as follows: qHTS assay to test for compound auto fluorescence at 590 nm (red) in HepG2 cell free culture (AID 720684). Put shortly: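 Red fluorescence (540 nm excitation, 590 nm emission) was measured after compound transfer into cell-free MEM supplemented with 10% FBS. Values are equivalencies against Rose Bengal sodium.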
Test [6] can be described thus: qHTS assay to test for compound auto fluorescence at 460 nm (blue) in HepG2 cell free culture (AID 720685). Put shortly:
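Compound (23 nL) or DMSO pinned into cell-free MEM with 10% FBS; blue fluorescence read at 405/460 nm excitation/emission, expressed as auto-fluorescence equivalency to triamterene.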

Test [7] in a line: qHTS assay to test for compound auto fluorescence at 535 nm (green) in HepG2 cell free culture (AID 720686).
Test [8] in a line: qHTS assay to test for compound auto fluorescence at 460 nm (blue) in HepG2 cells (AID 720687). The procedure, abridged: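 Cells (2,000/well in MEM with 10% FBS) attached overnight at 37 C, then were exposed to compound or DMSO for 1 hr at 37 C, 5% CO2. Fluorescence read at Ex/Em 405/460 nm, expressed as triamterene-equivalent signal.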
The target of test [9] is Glucocorticoid receptor (Homo sapiens) (UniProt P04150). In words: qHTS assay to identify small molecule agonists of the glucocorticoid receptor (GR) signaling pathway (AID 720691; active = well fitted activation curve with a large enough effect in the signal ratio in the repeat runs, not every such curve was filed as active; the % refers to the signal ratio). The procedure, abridged: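 Agonist mode in a HeLa line carrying a GRE-controlled beta-lactamase reporter. Compounds act for 18 h at 37 C before a 2 h room-temperature FRET substrate step and fluorescence reading.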

Test [10] shares this target. The test is described as follows: qHTS assay to identify small molecule antagonists of the glucocorticoid receptor (GR) signaling pathway (AID 720692; active = well fitted inhibition curve with a large enough effect in the signal ratio in the repeat runs, not every such curve was filed as active; the % refers to the signal ratio; note: potency is the fitted concentration of half-maximal effect). The procedure, abridged: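 Cells plated, rested 4 h at 37 C/5% CO2; compounds in DMSO pin-transferred; dexamethasone added to 5 nM final; 18 h at 37 C; B/G FRET substrate added, 2 h room temperature; fluorescence measured.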

Test [11] is described as follows: qHTS assay to identify small molecule antagonists of the glucocorticoid receptor (GR) signaling pathway - cell viability counter screen (AID 720693). Note: nearly all actives have a fitted effect of over 55% in size. Note: potency is the fitted concentration of half-maximal effect.
Test [12] in a line: qHTS assay for identifying genotoxic compounds that show differential cytotoxicity against isogenic chicken DT40 cell lines with known DNA damage response pathways - wild type cell line (AID 743012). Note: nearly all actives have a fitted effect of over 60% in size. Note: potency is the fitted concentration of half-maximal effect. The procedure, abridged:
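Cells (DT40 wild type, 300/well) are treated with DMSO-dissolved compounds after a ~0.5 h pre-incubation and kept 40 h at 37 C/5% CO2. Viability is then measured by CellTiter-Glo luminescence following 30 min at room temperature.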

Test [13] in a line: qHTS assay for identifying genotoxic compounds that show differential cytotoxicity against isogenic chicken DT40 cell lines with known DNA damage response pathways - Rev3 mutant cell line (AID 743014). Note: nearly all actives have a fitted effect of over 55% in size. Note: potency is the fitted concentration of half-maximal effect.
A short description of test [14]: qHTS assay for identifying genotoxic compounds that show differential cytotoxicity against isogenic chicken DT40 cell lines with known DNA damage response pathways - Rad54/Ku70 mutant cell line (AID 743015). Note: nearly all actives have a fitted effect of over 60% in size. Note: potency is the fitted concentration of half-maximal effect.
For test [15], the target named is Androgen receptor (Homo sapiens) (UniProt P10275). The test is described as follows: qHTS assay to identify small molecule agonists of the androgen receptor (AR) signaling pathway using the MDA cell line (AID 743040; note: nearly all actives have a fitted effect of over 20% in size). Put shortly: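 MDA-kb2 breast carcinoma cells stably carrying an MMTV-driven luciferase reporter (AR- and GR-responsive) were seeded and held 5 h at 37C, 0% CO2, then exposed to compounds in DMSO for 16 h. Luminescence was read 30 min after ONE-Glo addition.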

A short description of test [16]: qHTS assay to identify small molecule antagonists of the androgen receptor (AR) signaling pathway using the MDA cell line - cell viability counter screen (AID 743041; note: nearly all actives have a fitted effect of over 45% in size; note: potency is the fitted concentration of half-maximal effect). The procedure, abridged:
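MDA-kb2 AR-luc human breast carcinoma cells (MMTV-luciferase, AR/GR responsive) were treated with compounds plus R1881 agonist for 16 h at 37 °C. Viability was read as CellTiter-Fluor fluorescence in the same wells as the reporter assay.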

The target in test [17] is Androgen receptor (Homo sapiens) (UniProt P10275). In words: qHTS assay to identify small molecule antagonists of the androgen receptor (AR) signaling pathway using the MDA cell line (AID 743042; note: nearly all actives have a fitted effect of over 55% in size; note: potency is the fitted concentration of half-maximal effect). The procedure, abridged: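 MDA-kb2 cells (human breast carcinoma, stably carrying an MMTV-luciferase reporter responsive to AR and GR) were plated at 3,000 cells/well and preincubated 5 hr at 37C, then given compound plus R1881 agonist for 16 h. ONE-Glo luminescence was read.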

A short description of test [18]: qHTS assay to identify small molecule antagonists of the thyroid receptor (TR) signaling pathway - cell viability counter screen (AID 743064). Note: nearly all actives have a fitted effect of over 50% in size. Note: potency is the fitted concentration of half-maximal effect. Put shortly: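 GH3.TRE-Luc rat pituitary cells dosed after 4 hr plating, co-stimulated with T3 at 1 nM final, incubated 23.5 h at 37 C. Viability measured in the same wells by CellTiter-Fluor fluorescence after 30 min further at 37 C.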

Test [19] can be described thus: qHTS assay to identify small molecule antagonists of the androgen receptor (AR) signaling pathway - cell viability counter screen (AID 743033; note: nearly all actives have a fitted effect of over 45% in size).
Test [20] has as its target Androgen receptor (Homo sapiens) (UniProt P10275). In words: qHTS assay to identify small molecule agonists of the androgen receptor (AR) signaling pathway (AID 743036; active = well fitted activation curve with a large enough effect in the signal ratio in the repeat runs, with a control signal flat, not every such curve was filed as active; the % refers to the signal ratio). Put shortly: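 AR-UAS-bla HEK293 cells, plated 4 h before dosing, were treated with compound for 16 h at 37C. beta-Lactamase reporter read after 2 h with LiveBLAzer B/G FRET substrate at room temperature.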

Unmarked numbers belong to inactive results. Results filed as inconclusive are left out. Active and inactive are the calls of the source. Unless noted, calls come from the whole dose curve; as a rule, active = well fitted curve in the direction sought with a large enough effect in the repeat runs; inconclusive = weak or mixed curves; inactive = no such curve, though single readings can be large; an effect the other way counts as inactive or inconclusive.

Androgen receptor (Homo sapiens), sequence (P10275 whole entry, looked up): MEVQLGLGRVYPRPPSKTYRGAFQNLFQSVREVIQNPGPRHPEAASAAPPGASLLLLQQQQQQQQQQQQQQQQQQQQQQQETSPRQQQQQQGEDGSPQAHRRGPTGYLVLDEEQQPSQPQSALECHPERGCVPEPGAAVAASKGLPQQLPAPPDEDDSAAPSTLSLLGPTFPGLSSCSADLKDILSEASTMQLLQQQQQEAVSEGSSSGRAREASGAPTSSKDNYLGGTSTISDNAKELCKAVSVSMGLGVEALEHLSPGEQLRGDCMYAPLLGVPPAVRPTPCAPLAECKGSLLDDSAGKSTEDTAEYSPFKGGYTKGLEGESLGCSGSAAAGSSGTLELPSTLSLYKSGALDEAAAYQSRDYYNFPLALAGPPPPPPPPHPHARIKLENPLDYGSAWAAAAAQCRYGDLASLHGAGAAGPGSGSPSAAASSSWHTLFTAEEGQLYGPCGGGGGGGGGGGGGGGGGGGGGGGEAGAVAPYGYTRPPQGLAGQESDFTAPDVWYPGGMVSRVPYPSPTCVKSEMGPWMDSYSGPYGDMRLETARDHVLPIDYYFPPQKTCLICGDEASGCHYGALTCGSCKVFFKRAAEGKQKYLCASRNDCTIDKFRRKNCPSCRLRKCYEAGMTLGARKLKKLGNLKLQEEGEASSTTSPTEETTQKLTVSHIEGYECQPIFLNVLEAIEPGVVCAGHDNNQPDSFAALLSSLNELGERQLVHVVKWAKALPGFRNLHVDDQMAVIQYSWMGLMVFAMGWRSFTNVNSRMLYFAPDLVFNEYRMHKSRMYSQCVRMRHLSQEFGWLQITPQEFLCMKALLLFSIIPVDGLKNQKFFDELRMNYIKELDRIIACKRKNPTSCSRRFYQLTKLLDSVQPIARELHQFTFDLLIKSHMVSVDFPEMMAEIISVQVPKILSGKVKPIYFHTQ
Glucocorticoid receptor (Homo sapiens), sequence (P04150 whole entry, looked up): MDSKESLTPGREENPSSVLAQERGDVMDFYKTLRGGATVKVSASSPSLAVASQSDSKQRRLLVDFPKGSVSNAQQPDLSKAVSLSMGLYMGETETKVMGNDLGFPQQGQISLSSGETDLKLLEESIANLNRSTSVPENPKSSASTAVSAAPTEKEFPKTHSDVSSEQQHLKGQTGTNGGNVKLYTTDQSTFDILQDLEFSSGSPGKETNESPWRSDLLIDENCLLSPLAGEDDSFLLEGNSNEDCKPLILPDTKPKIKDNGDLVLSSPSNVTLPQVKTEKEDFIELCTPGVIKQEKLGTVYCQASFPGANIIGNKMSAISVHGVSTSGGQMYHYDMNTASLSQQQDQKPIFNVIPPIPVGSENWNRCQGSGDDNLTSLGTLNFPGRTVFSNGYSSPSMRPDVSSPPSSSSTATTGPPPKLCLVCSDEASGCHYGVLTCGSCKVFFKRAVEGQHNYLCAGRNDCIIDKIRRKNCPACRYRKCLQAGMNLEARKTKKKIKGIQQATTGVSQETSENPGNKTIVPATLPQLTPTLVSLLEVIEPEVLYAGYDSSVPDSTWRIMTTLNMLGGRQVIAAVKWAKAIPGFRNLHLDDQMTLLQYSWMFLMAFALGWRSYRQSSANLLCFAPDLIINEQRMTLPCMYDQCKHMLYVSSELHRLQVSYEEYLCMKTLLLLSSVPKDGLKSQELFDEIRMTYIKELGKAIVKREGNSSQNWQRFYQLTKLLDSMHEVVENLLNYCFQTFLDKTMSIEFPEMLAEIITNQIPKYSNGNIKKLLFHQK

`Cc1ccc2c(Cl)cc(Cl)c(O)c2n1`: the compound was called inactive in [1], in test [3], in test [4], in test [5], in test [6] and in test [7]. Moreover, the compound was called inactive in [8] and in [15]. Further, the Potency result in test [2] and in test [9] was “inactive” each time. The Potency in [10] is 16.9 µM (active); in test [11], 23.9 µM (active); in test [12], 1.88 µM (active); in test [13], 2.37 µM (active); in test [14] it was 1.88 µM (active); in test [16], 9.44 µM (active). Also, the Potency was 2.66 µM (active) in [17] and 1.19 µM (active) in test [18].

Turning to `CC(C)(C)c1ccc(CCC=O)cc1`, the compound was called inactive in [1], in [3], in test [4], in test [5], in test [6] and in [7]. In [8], the result was inactive. Besides, the Potency result in [2], in [9], in test [10], in test [11], in [12] and in [13] was “inactive” in each case. For the same compound, the Potency result in [14], in [16] and in test [18] was “inactive” each time.

With `CC(C)CCCCCOC(=O)CS`, the compound was classed as inactive in [1], in test [3], in test [4], in [5], in [6] and in test [7]. The compound was classed as inactive in [8]. Also, the Potency entry in test [2], in test [9], in test [10], in test [11], in test [19] and in test [16] was “inactive” in each case. Also, the Potency result in [18] is “inactive”. Moreover, the Potency in test [12] is 61.1 µM (active); in test [13], 54.5 µM (active); in test [14], 54.5 µM (active).

On to `CC1(C)CC(=O)CC(C)(C)N1`, for which the outcome in test [1], in test [3], in test [4], in test [5], in test [6] and in [7] was inactive. In test [8], the compound was classed as inactive. Besides, the Potency result in test [2], in [9], in [10], in test [11], in test [12] and in test [13] was “inactive” each time. For the same compound, the Potency result in [14], in test [19], in test [16] and in test [18] was “inactive” throughout.

In the case of `O=C(O)c1cccc(C(=O)O)c1C(=O)O`, the call in test [1], in test [3], in test [4], in test [5], in test [6] and in test [7] was inactive. The call in test [8], in [20] and in test [15] was inactive. Moreover, the Potency result in test [2], in [9], in [10], in test [11], in test [12] and in test [13] was “inactive” each time. Besides, the Potency result in [14], in [19], in [16] and in test [17] was “inactive” throughout.

As to `OCCc1ccncc1`, the compound was called inactive in [1], in test [3], in test [4], in [5], in test [6] and in [7]. The result in test [8] was inactive. In addition, the Potency entry in [2], in [9], in test [10], in test [11], in [12] and in [13] was “inactive” each time. The Potency result in test [14], in [19], in [16] and in test [18] was “inactive” each time.

For the compound `Cc1ccc(NC=O)c(C)c1`, the call in test [1], in [3], in test [4], in test [5], in test [6] and in test [7] was inactive. Also, in test [8], the compound was called inactive. For the same compound, the Potency entry in [2], in test [9], in test [10], in test [11], in [12] and in test [13] was “inactive” in each case. In addition, the Potency entry in test [14], in test [16] and in [18] was “inactive” throughout.

As to `CC1(C)C(=O)NC(=O)N1CO`, the result in [1], in test [3], in test [4], in [5], in test [6] and in test [7] was inactive. For the same compound, the result in [8] was inactive. In addition, the Potency result in test [2], in [9], in test [10], in test [11], in test [12] and in test [13] was “inactive” in each case. Besides, the Potency entry in test [14], in test [19], in test [16] and in test [18] was “inactive” in each case.
